# Test results from the supplement of paper PMC10338343.
# ± gives the standard deviation.
# Test system: MILI (PIWIL2) piRISC loaded with L1MC piRNA (26 nt)
# Test: pre-steady-state target cleavage rate (min^-1); guide: L1MC piRNA 5'p-UAACUAAAUACUAUGCAAGCUGUAGG; MIWI and MILI are mouse PIWI proteins and EfPiwi is from a freshwater sponge; tags in brackets are library labels; higher = faster piRNA-guided slicing of the target
# Conditions: auxiliary factor: 500 nM mouse GTSF1
# Summary of the method: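 At 33 °C in HEPES–potassium acetate buffer, a transcribed, DNA-blocked target RNA library […] was exposed for 0–8 or 0–960 min to 1 nM active affinity-purified piRISC carrying a single synthetic guide, with or without 500 nM GTSF1 partner protein. Uncleaved targets were sequenced and normalised to depth and to weakly complementary targets. With three trials pooled and k3 capped at 0.0001 min^-1, a burst-and-steady-state fit produced the pre-steady-state cleavage rate.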
# 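Note: 1 nM active piRISC with 0.1 nM target library at 33 °C single turnover.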
row,Sequence,pre-steady-state target cleavage rate
1,UCCUGGAUGUGCUUGCAAACUAUUUAGUUA,0.00852 ± 0.0038
2,UCCUGGAUGUGCUUGCAUAGUUUUAAGUUA,0.0104 ± 0.0059
3,UCCUCCUACAGCUUGCAUAGAAUUUACUUA,0.0813 ± 0.022
4,UCCUGGAUGUCGAUGCAUAGUAUUUCGUUA,0.0116 ± 0.0056
5,UCCUGGAUGUGCUUGCCAUAGUAUUUAGUUA,0.014 ± 0.0071
6,UCCUGCUACAGCUUGCAAUGUAUUUUCAAA,0.00975 ± 0.0041
7,UCCUCCUACAGCUACGAUAGUAUUUAGAAA,0.13 ± 0.029
8,UCCUGGAUGUCCUUGCAUAGUAUUUGUUA,0.0123 ± 0.0057
9,UCCUGGAACAGCUUGCAUAGCUAUUUAGUUA,0.00904 ± 0.0044
10,UCCUGCUACAGCUUGCAAUGUAUUUAGAAA,0.0407 ± 0.013
11,UCCUGGAUGUCGAUGCAUAGUUUUAAGUUA,0.00654 ± 0.0039
12,UCCUGGAUGUCCUUGCAUUGAAUUUAGUUA,0.00493 ± 0.0046
13,UCCUGGAUGAGCUUCCAUUGUAUUUAGUUA,0.0518 ± 0.016
14,UCCUGGAUGUCGAAGCAUAGUAUUUGAGUUA,0.0579 ± 0.012
15,UCCUGGAACAGCUUGCAUAGUAUAAACAAA,0.0505 ± 0.015
16,UCCUGGAUGUCGUUGCAAAGUAUUUUGUUA,0.0092 ± 0.0056

row,Sequence,pre-steady-state target cleavage rate
1,UCCUGGAUGUCGAAGCAUAGUAUUUACGUUA,0.0359 ± 0.0066
2,UCCUGGAUGUCCUAGGAUAGUAUUUAGUUA,0.0104 ± 0.0042
3,UCCUGGUACAGCUUGCUAUGUAUUUAGUAA,0.00603 ± 0.0046
4,UCCUGGAACAGCUUGCAUAGCAUUUAGUUA,0.0886 ± 0.013
5,UCCUGGAUGUCCUUGCAUAGUAAAAAGUAA,0.00651 ± 0.0043
6,UCCUGGUACAGCUUGCUAAGUAUUUAGUAA,0.036 ± 0.012
7,UCCUGGUUGUGCUUGCAUAGUAUUUUCAAA,0.00513 ± 0.005
8,UCCUGCUACAGCUUGCUUAGUAUUUACUUA,0.11 ± 0.015
9,UCCUGGAUGUCGAACGUUGAGUAUUUAGUUA,< 0.0001
10,UCCUGGAUGUCGAAGCAUAGUAUUAAGUAA,0.0172 ± 0.0065
11,UCCUCCUACAGCUUGCAUAGUAUUUAGAUUA,0.122 ± 0.022
12,UCCUGGAUGAGCUUGCAUAGUAUAUAGAUA,0.019 ± 0.0076
13,UCCUGGAUGUCCUUGCAUUGUAUUUACUUA,0.0534 ± 0.012
14,UCCUGGAUGUCGAUGCAUAGUUAUUUAGUUA,0.00685 ± 0.0037
15,UCCUGGAACAGCUUGCAUAGUAUAUAGAUA,0.0877 ± 0.022

# Same assay, conditions: auxiliary factor: none (no GTSF1)
row,Sequence,pre-steady-state target cleavage rate
1,UCCUGGAUGUCGAACGUAUCUUAUUAGUUA,< 0.0001
2,UCCUGGAUGUCGAACAAUAGUAUUUAGUUA,< 0.0001
3,UCCUGGAUGUGCUUCCAUAGUAUUUAGAUA,< 0.0001
4,UCCUGGAUGUCGUUGCAUAGGUAUUUAGUUA,0.00509 ± 0.0029
5,UCCUGGAUGUGCUUGCAUAGAUAUUUAGUUA,0.00495 ± 0.0023
6,UCCUGGAUGUCGAACGUAAGUAUUUAGUUUA,< 0.0001
7,UCCUGGAUGUCGAACGAUAGUGUUUAGUUA,< 0.0001
8,UCCUGGUACAGCUUGCAUACAAUUUAGUUA,0.00451 ± 0.0027
